66 molecules from PubChem BioAssay AID1777 (Sanford-Burnham Center for Chemical Genomics, 2009) can be followed below.

Structures are written as SMILES. Among all 280,000 compounds or so, about 50 (0.02%) were called active. Cut-off read from the data, not from the text of the source: active = activation above about 50% (passing the limit was not always enough); inactive = the rest. The list comes from a sample in which actives are over-represented; it also holds similar structures and randomly drawn compounds. Entries with a potency or affinity are not part of this list.

The target of the test is Kappa-type opioid receptor (Homo sapiens) (UniProt P41145). Put plainly: kappa opioid receptor activators – cell-based, luminescence, uHTS, primary screen (AID 1777). The settings on record: KOR beta-arrestin recruitment, at 10 µM, active compounds read high.
Kappa-type opioid receptor (Homo sapiens), sequence (P41145 whole entry, looked up): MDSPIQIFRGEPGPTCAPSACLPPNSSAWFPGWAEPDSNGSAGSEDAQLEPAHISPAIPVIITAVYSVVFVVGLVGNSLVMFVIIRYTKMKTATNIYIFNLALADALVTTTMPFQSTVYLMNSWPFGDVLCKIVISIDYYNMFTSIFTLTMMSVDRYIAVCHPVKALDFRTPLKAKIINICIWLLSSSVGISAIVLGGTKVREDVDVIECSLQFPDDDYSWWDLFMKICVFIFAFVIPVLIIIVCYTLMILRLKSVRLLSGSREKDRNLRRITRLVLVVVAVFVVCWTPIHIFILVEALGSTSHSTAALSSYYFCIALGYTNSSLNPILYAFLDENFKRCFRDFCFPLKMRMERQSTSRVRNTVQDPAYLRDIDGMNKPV
Take `Nc1ccc(C2(c3ccc(N)cc3)OC(=O)c3ccccc32)cc1`: the activation was -7.1% (inactive). The figure for `Cc1oc(-c2ccccc2F)nc1CS(=O)CC(=O)NC1CC1` (stereo unspecified) is 0.9% (inactive); for `COc1ccc(-c2ccc(C#N)c(SCC(=O)Nc3sc4c(c3C#N)CCC4)n2)cc1` it is -2.3% (inactive); for `O=c1[nH]cc(S(=O)(=O)NCc2ccccc2)c(=O)[nH]1` it is -1.3% (inactive). With `Clc1cccc(CSc2nnc(-c3cccnc3)n2Cc2ccco2)c1`, the activation was -4.9% (inactive). For the molecule `O=C(c1cnccn1)N(Cc1cccs1)C1(C(=O)NC2CCCC2)CCCCC1`, the activation is 30.1% (inactive). Next, `COc1cccc(CN2CC(C(=O)N(C)Cc3nc(C)cs3)CCC2=O)c1` (stereo unspecified): -2.2% (inactive). On to `CCN1CCc2c(sc(NC(=O)c3cc4ccccc4cc3OC)c2C(N)=O)C1`, for which the activation is 0.1% (inactive). Next, `CC1=CC(C)(C)N(C)C(=O)N1c1ccc(Cl)cc1`: 7.6% (inactive); `Cn1c(=O)c2c(nc(Oc3ccc4c(c3)OCO4)n2Cc2ccc(F)cc2)n(C)c1=O`: 67.5% (active); `CC[n+]1c(-c2ccc(C)cc2)csc1Nc1c(C)n(C)n(-c2ccccc2)c1=O`: -4.9% (inactive). For `Cc1nnc(SCC(=O)N2c3ccccc3CC2C)[nH]c1=O` (stereo unspecified), the activation is 7.1% (inactive).

Regarding `Cc1c(NC(=O)c2cccc(S(=O)(=O)N3CCOCC3)c2)c(=O)n(-c2ccccc2)n1C`, the activation was -7.9% (inactive).

With `CC(C)OCCCNC(=O)C(Cc1ccccc1)NS(=O)(=O)c1ccc2c(c1)CCC(=O)N2` (stereo unspecified), the activation was 0.5% (inactive).

`Cc1cc(C)n(-c2cccc(CN3CCC(CO)(Cc4ccccc4)CC3)c2)n1`: the activation was -3.3% (inactive). The figure for `CC(=O)N1CCN(c2ccc(NC(=O)c3cc(Cl)ccc3Cl)cc2)CC1` is -3.7% (inactive). Take `CCC(C)(C(=O)NC1CCCCC1)N(Cc1cccs1)C(=O)c1ccc(=O)[nH]c1` (stereo unspecified): the activation was -6.4% (inactive). The figure for `Cc1cccc(C)c1NC(=O)C1(N(C(=O)c2ccccn2)c2ccc(O)cc2)CCCCC1` is -0.3% (inactive); for `Cc1ccc(-n2nnc3c(=O)n(CC(=O)c4ccccc4)cnc32)cc1` it is 4.2% (inactive); for `O=C(N/N=C/c1c[nH]c2ccc(Br)cc12)c1ccccn1` it is 4.6% (inactive). In the case of `CCC(C)(C(=O)NC1CCCCC1)N(Cc1cccs1)C(=O)Cc1cccs1` (stereo unspecified), the activation is 3.8% (inactive).

As for `N#C/C(=C\c1ccc(-c2nc3ccccc3s2)o1)C(N)=O`, the activation is 0.2% (inactive). The figure for `COc1ccc(OCC(=O)NNC(=O)C2CCCO2)cc1` (stereo unspecified) is 8.8% (inactive); for `O=C(CN1C(=O)COc2ccccc21)N(Cc1ccc2c(c1)OCO2)CC1CCCO1` (stereo unspecified) it is 72.1% (inactive). `Cc1ccc(N2C(=O)C(c3c(C)[nH]n(-c4ccccc4)c3=O)(C(F)(F)F)C3=C2CC(C)(C)CC3=O)cc1` (stereo unspecified): the activation was -2.8% (inactive). On to `O=C(CCCCCBr)N1CCC(CC2CC(c3ccc(Cl)cc3)=NO2)(C(=O)NCC2CCCCC2)CC1` (stereo unspecified), for which the activation is -0.1% (inactive). For `Cc1cccc(C(C)C)c1NC(=O)c1ccc(COc2ccc3c(C)cc(=O)oc3c2)cc1`, the activation was 3.9% (inactive).

In the case of `CC(=O)Nc1nc(SCC(=O)NCC2CCCO2)[nH]c(=O)c1NC(=O)c1cccs1` (stereo unspecified), the activation was -4.2% (inactive). The figure for `CCNS(=O)(=O)c1ccc(CCC(=O)Nc2ccccc2C(=O)OC)cc1` is -1.4% (inactive); for `CCC(C)(C(=O)NC1CCCC1)N(C(=O)c1cnccn1)c1ccccc1` (stereo unspecified) it is -12.3% (inactive).

In the case of `CCC(c1nnnn1C1CCCC1)N(Cc1cccs1)Cc1cc2cc(C)ccc2[nH]c1=O` (stereo unspecified), the activation is 3.2% (inactive). Turning to `CCCSc1nnc2n(Cc3ccccc3)c(=O)c3c4c(sc3n12)CCC4`, the activation is 69.7% (active). As to `Cc1cc(C(=O)CSc2nncn2C)c(C)n1-c1ccccc1`, the activation is -2.9% (inactive).

Turning to `CCOc1ccccc1NC(=O)CCn1cccc1`, the activation was -0.4% (inactive). Turning to `CC(C)(C)c1cc(C(=O)NC2CC2)n(Cc2ccc(F)cc2)n1`, the activation is -4.7% (inactive). The figure for `Cc1cccc2cc(CN(Cc3cccs3)C3(c4nnnn4C4CCCC4)CCCC3)c(=O)[nH]c12` is 9.6% (inactive). As for `Cc1ccc(C)c2[nH]c(=O)c(CN(Cc3ccc4c(c3)OCO4)Cc3nnnn3Cc3ccco3)cc12`, the activation was 10.8% (inactive). On to `COc1ccc(C(=O)CSc2nnc(-c3ccc(S(=O)(=O)N4CCOCC4)cc3)o2)cc1`, for which the activation is 50.2% (active). The figure for `O=C(CN1CCN(c2ccc(F)cc2)CC1)Nc1cccnc1Cl` is 0.4% (inactive); for `CCCn1c(C(CO)Nc2nc(-c3cccc(Br)c3)cs2)nc2ccccc21` (stereo unspecified) it is 2.4% (inactive); for `O=C(c1ccc(Cl)cc1)N(Cc1ccc(Br)cc1)N1C(=O)CCC1=O` it is 1.3% (inactive). For the molecule `O=C1CN(CC(=O)N2CCCCC2)c2ccccc2O1`, the activation was -1.4% (inactive). The figure for `Brc1ccc(CSc2nnc(-c3cnccn3)n2Cc2ccco2)cc1` is 41.3% (inactive); for `COc1cc(/C=N/Nc2ccc(C(F)(F)F)cn2)cc(OC)c1O` it is -5% (inactive). The figure for `CCCCN(C(=O)c1cc(CC)c(C)s1)c1c(N)n(CC(C)C)c(=O)[nH]c1=O` is -0.3% (inactive). For the molecule `CC(C)C[C@H](NC(=O)c1nc[nH]c1C(=O)N[C@@H](CCCCNC(=O)OC(C)(C)C)C(=O)OC(C)(C)C)C(=O)OC(C)(C)C`, the activation is 5.3% (inactive). For `CCC(C)(C(=O)NC1CCCCC1)N(Cc1ccco1)C(=O)CNC(=O)c1ccccc1` (stereo unspecified), the activation is 1.6% (inactive).

For `COc1ccc(N=C2SCC(=O)N2CCc2ccc(OC)c(OC)c2)cc1`, the activation was 23.1% (inactive).

For `CCCCCCCCCCCCOC1OC(CO)C(O)C(O)C1NC(C)=O` (stereo unspecified), the activation is -0.9% (inactive).

Turning to `Cc1cccc(N2CCN(C(=O)C(Cc3ccccc3)n3cccc3)CC2)c1C` (stereo unspecified), the activation was 81% (inactive). The figure for `CC(=O)Nc1ccc(NC(=O)c2ccc(COc3ccc4c(C)cc(=O)oc4c3)cc2)cc1` is 0.2% (inactive); for `C(=C\c1ccccc1)/CNCC1CCCO1` (stereo unspecified) it is 2% (inactive); for `Cc1ccccc1NC(=S)N(Cc1cccs1)C1CCCCC1` it is -6.5% (inactive). In the case of `CNC(=S)N(CCc1c(C)[nH]c2ccc(Cl)cc12)Cc1cccnc1`, the activation is -1% (inactive). On to `O=C(C(Cc1ccccc1)n1cccc1)N1CCN(c2ccccc2)CC1` (stereo unspecified), for which the activation is -3.7% (inactive). In the case of `COc1ccc(CN(CC2CCCO2)C(=O)CN2C(=O)C(C)Oc3ccc(C)cc32)cc1OC` (stereo unspecified), the activation was 50.9% (inactive). Next, `Cc1ccccc1NC(=S)N(Cc1cccs1)C1CCCC1`: 4.8% (inactive); `O=C(c1ccc(S(=O)(=O)N2CCCC2)cc1)N1CCC(CN2C(=O)c3cccc4cccc(c34)C2=O)CC1`: 0.7% (inactive). Next, `Cc1cccc(C(=O)Nc2cccc(C(=O)N/N=C/c3ccc4c(c3)OCO4)c2)c1`: -5.3% (inactive); `N#Cc1ccc(-c2ccc(F)cc2)nc1SCC(=O)Nc1sc2c(c1C#N)CCC2`: -1% (inactive); `CCCCN(Cc1cc2cc(OC)ccc2[nH]c1=O)C(=O)c1ccccn1`: 40.3% (inactive). Next, `CCOc1nc(NC2CCCC2)nc(N2CCC(C)CC2)n1`: -3.8% (inactive); `CCCN(Cc1cc2cc(C)ccc2[nH]c1=O)C(=O)c1ccccn1`: 9.9% (inactive); `Cc1ccc2nc(C)c(C(=O)N/N=C/c3ccc(N4CCOCC4)cc3)cc2c1`: 3% (inactive).

Turning to `O=C(CSc1nnc(-c2ccccn2)n1Cc1ccco1)c1ccccc1`, the activation was 15.7% (inactive). The figure for `COc1cc(S(=O)(=O)NC2CCCC2)ccc1-n1cnnn1` is -0.2% (inactive).
